The whole screen tested about 400,000 compounds, of which about 2,100 (0.53%) were called active. Inconclusive results (about 14%) are left out. How the calls were made is not given here. The sample as a whole holds a higher share of actives than the screen did.
These molecules were tested against Ataxin-2 (Homo sapiens) (UniProt Q99700) (assay: qHTS for Inhibitors of ATXN expression.).
Type: functional

Sequence of Ataxin-2 (Homo sapiens) (Q99700 whole entry): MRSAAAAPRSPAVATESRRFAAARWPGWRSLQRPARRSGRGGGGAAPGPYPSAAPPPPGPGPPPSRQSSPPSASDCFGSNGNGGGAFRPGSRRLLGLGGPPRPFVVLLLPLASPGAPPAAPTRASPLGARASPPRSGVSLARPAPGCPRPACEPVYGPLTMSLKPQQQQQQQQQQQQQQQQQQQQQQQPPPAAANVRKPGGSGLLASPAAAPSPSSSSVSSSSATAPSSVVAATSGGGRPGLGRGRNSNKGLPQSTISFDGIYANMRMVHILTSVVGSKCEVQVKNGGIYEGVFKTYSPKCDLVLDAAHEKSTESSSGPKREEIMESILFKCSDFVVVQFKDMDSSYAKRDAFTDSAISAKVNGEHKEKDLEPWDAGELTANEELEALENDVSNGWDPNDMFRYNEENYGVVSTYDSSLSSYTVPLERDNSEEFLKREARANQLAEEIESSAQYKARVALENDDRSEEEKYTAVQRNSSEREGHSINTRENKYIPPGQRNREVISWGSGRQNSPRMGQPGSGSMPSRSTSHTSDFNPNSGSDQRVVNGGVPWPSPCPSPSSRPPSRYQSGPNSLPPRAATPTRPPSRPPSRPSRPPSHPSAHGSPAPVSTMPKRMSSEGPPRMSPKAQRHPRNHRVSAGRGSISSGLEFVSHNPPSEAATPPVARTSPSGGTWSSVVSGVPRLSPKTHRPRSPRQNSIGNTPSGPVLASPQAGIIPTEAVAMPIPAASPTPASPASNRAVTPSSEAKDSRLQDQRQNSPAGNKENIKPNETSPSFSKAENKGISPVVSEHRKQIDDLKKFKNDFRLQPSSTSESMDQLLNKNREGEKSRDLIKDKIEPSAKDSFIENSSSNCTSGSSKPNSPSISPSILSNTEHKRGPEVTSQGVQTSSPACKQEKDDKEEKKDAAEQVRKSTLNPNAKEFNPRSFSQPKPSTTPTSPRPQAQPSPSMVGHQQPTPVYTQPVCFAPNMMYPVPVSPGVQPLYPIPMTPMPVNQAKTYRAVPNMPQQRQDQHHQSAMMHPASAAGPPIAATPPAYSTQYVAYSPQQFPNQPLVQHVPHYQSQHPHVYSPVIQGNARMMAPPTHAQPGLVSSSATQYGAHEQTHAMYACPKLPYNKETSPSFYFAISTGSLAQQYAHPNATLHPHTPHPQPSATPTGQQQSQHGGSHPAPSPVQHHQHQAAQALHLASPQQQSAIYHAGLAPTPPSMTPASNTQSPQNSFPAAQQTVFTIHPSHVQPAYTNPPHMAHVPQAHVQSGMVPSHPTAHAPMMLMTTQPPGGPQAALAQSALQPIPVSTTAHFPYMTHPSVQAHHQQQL

SMILES | Potency
CC(=O)N(C1=C(Cl)C(=O)c2ccccc2C1=O)c1ccc(C(=O)O)cc1 | inactive
SC1=C2CCCCCC2=NC2(CCCCCC2)S1 | 44.7 µM (active)
N#Cc1c(-c2ccccc2F)cc(C2CC2)nc1SCC(=O)c1cccs1 | inactive
O=C(O)c1ccn2c(C(=O)c3ccc(Cl)cc3)c(-c3ccccc3)cc2c1 | inactive
CC(=O)C(=Cc1ccc(-c2ccccc2)cc1)C(=O)c1ccccc1 | 28.2 µM (active)
CC(C)Cn1c(N)c(C(=O)NCCN2CCOCC2)c2nc3ccccc3nc21 | inactive
CC(C)C(N)c1csc(NC(=O)Nc2cccc(C(F)(F)F)c2)n1 (configuration not stated) | 35.5 µM (active)
Cc1ccc(C)c(NC(=O)CCNS(=O)(=O)c2ccc3nc(O)oc3c2)c1 | inactive
O=C(Nc1cccc(S(=O)(=O)N2CCCCCC2)c1)c1ccc(O)nc1 | inactive
COCCNc1oc(/C=C/c2cccs2)nc1S(=O)(=O)c1ccccc1 | inactive
C#CCOCCOCCOCCNc1nc(N2CCN(C(=O)CCCCCCCCCCNC(=O)[C@H]([C@@H](C)CC)n3cc(CCCCN=C(N)N)nn3)CC2)nc(N2CCN(C(=O)CCCCCCCCCCNC(=O)[C@H](CO)n3cc(CCCSC)nn3)CC2)n1 | 35.5 µM (active)
Fc1ccc(-n2c(S)nnc2-c2ccc3ccccc3n2)cc1Cl | inactive
COc1ccccc1-c1nnc(Sc2nc([N+](=O)[O-])nn2C)o1 | 11.2 µM (active)
O=C(OC12CC3CC(CC(C3)C1)C2)c1ccc(NCc2cc(O)ccc2O)cc1 | 8.44 µM (active)
COc1ccccc1CCn1cnc(Cc2ccccc2)c1C(C)C | 39.8 µM (active)
CCCCCn1cc[n+](-c2nc3ccccc3nc2[N-]S(=O)(=O)c2ccccc2)c1 | inactive
C=CCN1C=C/C(=C\C=C(C#N)C#N)c2ccccc21 | 6.7 µM (active)
COc1cc(/C=N/NC(=O)CCC(=O)Nc2ccc(F)cc2)ccc1O | inactive
Cc1nn(-c2ccccc2)c(C)c1C(=O)Oc1ccccc1 | inactive
CCOC(=O)c1cnc(-n2nc(C)cc2C)nc1Nc1ccc(O)cc1 | inactive
O/C(=C\c1nc2ccccc2nc1O)c1cccs1 | inactive
CC1CN(C(S)=Nc2ccc(Cl)cc2)CC(C)O1 (configuration not stated) | inactive
COC(=O)c1ccc(CSc2cc(C)c3cccc(C)c3n2)o1 | inactive
CCCn1c(=N)c(C(=O)NCC2CCCO2)cc2c(=O)n3cc(C)ccc3nc21 (configuration not stated) | inactive
Cc1ccc(-c2cc(C(=O)N3CCN(c4ncccn4)CC3)c3cc(Br)ccc3n2)o1 | inactive
CCOc1ccccc1NC(=O)Cn1ncc2ccc([N+](=O)[O-])cc21 | inactive

SMILES | Potency
CC(/C=C/C=C/c1ccccc1)=N\NC(=O)c1cccnc1 | inactive
Oc1cc(-c2nc3ccccc3s2)cc2c1OCCN(Cc1cccn1-c1ccccn1)C2 | 31.6 µM (active)
CC(=O)Nc1ccc(O)c(-c2nc3ccccc3s2)c1 | inactive
CCOC(=O)Cc1csc(N/C=C2/C(=O)N(c3ccccc3C(F)(F)F)C(=O)c3ccccc32)n1 | inactive
COc1cc(Nc2ccccn2)cc(C(=O)Nc2cccc(C(F)(F)F)c2)c1 | 28.2 µM (active)
COc1cc(CCN=Cc2cc(Cl)cc(Cl)c2O)c([N+](=O)[O-])cc1OC | inactive
N#CCSc1ccc2nc(-c3ccccc3)cn2n1 | inactive
CCOc1ccc(C(=O)C2CCN(C(=O)c3ccc([N+](=O)[O-])cc3)CC2)cc1 | inactive
COC(=O)C1CCN(C(=O)c2cc3c(=O)n4cccc(C)c4nc3n2Cc2ccccc2)CC1 | inactive
CCn1nc(NC(=O)C2CCCO2)c2cc3cccc(C)c3nc21 (configuration not stated) | inactive
COc1ccccc1N1C(=O)C2C(C(=O)c3ccccc3)=NN(c3ccccc3OC)C2C1=O (configuration not stated) | inactive
NS(=O)(=O)c1ccc(NC(=O)COC(=O)COc2cccc(C(F)(F)F)c2)cc1 | inactive
CCOc1cc(CNCCc2ccc(S(N)(=O)=O)cc2)ccc1OCC(=O)NC(C)(C)C | 39.8 µM (active)
Cc1nn(C)cc1N1C(=O)c2cccc3c(N)ccc(c23)C1=O | inactive
CC(C)(C)C(=O)Nc1ccc(C(=O)Nc2cccc(Oc3ccc(C(=O)O)c(C(=O)O)c3)c2)cc1 | inactive
CSc1ccccc1NC(=O)c1cc(CC(C)C)on1 | inactive
Cc1cccc(C)c1OCC(O)CN1CCC(CN2C(=O)c3cccc4cccc(c34)C2=O)CC1 (configuration not stated) | 25.1 µM (active)
O=C(Cn1ncc(Cl)c(Cl)c1=O)N1CCOCC1 | 39.8 µM (active)
Cc1nc2ccc(NC(S)=NC3CCCCC3)cc2nc1C | inactive
COc1ccc(Br)cc1/C=C/C(=O)NC(=S)Nc1ccc(Cl)c(C(=O)O)c1 | inactive
CC(/C=N\NC(=O)Cn1cncn1)=C/c1ccc(C(C)C)cc1 | inactive
N#CC(C(=O)NCc1ccccc1)c1nc2ccccc2nc1N1CCCC1 (configuration not stated) | inactive
O=C(NN=C(S)Nc1ccccc1)c1ccc(O)cc1 | inactive
CCO/C(O)=C(\C#N)c1cc(C)c2ccccc2n1 | inactive
Cc1ccc(C2C=C(c3ccccc3)Nc3nc(N4C(=O)CCC4=O)nn32)cc1 (configuration not stated) | inactive
CSc1ccccc1NC(=O)CN(C)C(=O)CNc1ccc(C(F)(F)F)cc1[N+](=O)[O-] | inactive

SMILES | Potency
COc1cccc(OCC(=O)Nc2ccccc2-c2ccccc2)c1 | inactive
Oc1nc(/C=C/c2cccc3ccccc23)nc2ccccc12 | inactive
CC1CCN(Cc2cc(=O)oc3cc(O)c(Cl)cc23)CC1 | inactive
O=C(N[C@@H](Cc1ccccc1)C(=O)OCc1ccccc1)c1[nH]cnc1C(=O)N1CCN(c2ccccc2)CC1 | 22.4 µM (active)
CCn1nc(C(=O)NNC(=O)c2cc(Cl)ccc2OC)c2ccccc2c1=O | 39.8 µM (active)
CC(C)C[C@H]1CNC(=S)N1C[C@H]1CCCN1C[C@H](Cc1ccc(O)cc1)N1C[C@H](Cc2ccc(O)cc2)N(CCc2ccccc2)C1=S | 15.8 µM (active)
CCOc1ccccc1CNC(=O)C1CCN(c2nnc(C)c3c(C)n(-c4ccc(C)cc4)nc23)CC1 | 35.5 µM (active)
COc1ccc(C(=O)OCC(=O)c2c[nH]c3ccccc23)c(OC)c1 | inactive
Cc1cc(NCCO)c2cc(O)ccc2n1 | inactive
CC(C)C[C@H](NC(=O)c1[nH]cnc1C(=O)NCCCCCNC(=O)OC(C)(C)C)C(=O)OC(C)(C)C | 35.5 µM (active)
CCOc1ccc2[nH]c3ccc4nonc4c3c2c1 | inactive
CS(=O)(=O)c1ccc(Cl)c(NC(=O)CSc2n[nH]c(-c3cccs3)n2)c1 | inactive
Cc1cc2c(cc1C)N(C(=O)CCl)CCN2C(=O)CCl | 35.5 µM (active)
Nc1c(C(=O)N/N=C/c2ccccc2Cl)oc2nc(-c3ccccc3)cc(-c3ccco3)c12 | inactive
COc1ccc(OC)c(NC(=O)C(C)Oc2ccc(Br)cc2)c1 (configuration not stated) | inactive
COc1cccc(/C=N/NC(=O)NC2CCCCC2)c1O | inactive
Cc1ccccc1/C=C/c1nc2ccccc2c(=O)n1CCc1ccccc1 | inactive
CC(=O)C1=NN(c2ccccc2)C(c2ccc3c(c2)OCO3)N1c1ccccc1 (configuration not stated) | inactive
CCCCCOc1ccc(Br)cc1CSC(=N)N | 35.5 µM (active)
CCOc1cc(/C=C/C(=O)Nc2ccc(C(=O)NCCN(CC)CC)cc2)ccc1OCC(C)C | 22.4 µM (active)
COc1cccc(NC(=O)/C(C#N)=C/c2ccc(-c3ccc(C)cc3)o2)c1 | inactive
COc1ccc(CCNC2CCc3ccccc3C2)cc1 (configuration not stated) | inactive
CC(=O)c1sc(Nc2nc3cc4c(cc3s2)OCO4)nc1C | inactive
CC(=O)c1sc(NC(=O)CN2C(=O)C3CCCCC3C2=O)nc1-c1ccccc1 (configuration not stated) | inactive
CN=c1sc2c(n1C)C(=O)c1ccccc1C2=O | 39.8 µM (active)
COc1ccc(C(=O)CC2(O)C(=O)N(Cc3cccc(C(F)(F)F)c3)c3ccccc32)cc1 (configuration not stated) | 39.8 µM (active)

SMILES | Potency
Fc1ccc(-n2c(-c3cccs3)nc3nc4ccccc4nc32)cc1 | inactive
Cc1ccc(C(=O)C(C)[n+]2cccc(C(N)=O)c2)cc1 (configuration not stated) | inactive
CC(=O)Nc1nc2n(n1)C(c1ccc(F)cc1)C=C(c1ccccc1)N2 (configuration not stated) | inactive
C#CCN1C(=O)S/C(=C\c2cc3c(cc2OC)OCO3)C1=O | inactive
Cc1ccc(CN2CCSCC2)cc1 | inactive
Cc1c(CCOC(=O)C2C3CC4CC(C3)CC2C4)sc[n+]1CC(=O)c1ccc(Br)cc1 (configuration not stated) | 20 µM (active)
COc1ccc(CCNc2ccc(C(CC(N)=O)NC(=O)c3ccc(Br)cc3)cc2[N+](=O)[O-])cc1 (configuration not stated) | 31.6 µM (active)
O=C1/C(=C/Nc2nnc(CCCO)[nH]2)c2ccccc2C(=O)N1c1ccccc1Cl | inactive
Cc1[nH]c2ccccc2c1SCC(=O)N1CCCCC1 | inactive
CCOc1ccc(N2CC(c3nc4ccccc4n3CCCOc3ccccc3)CC2=O)cc1 (configuration not stated) | 22.4 µM (active)
C(=NOCc1ccccc1)c1ccccn1 | inactive
Oc1cc(CSc2ccc(Cl)cc2)nc(-c2ccccn2)n1 | 1.41 µM (active)
O=C(c1cnn(-c2ccccc2)c1)c1cc(F)ccc1O | inactive
CCN1CCc2c(C#N)c(N3CCOCC3)nc(NCCO)c2C1 | inactive
CN(CCC#N)C(=O)COC(=O)c1c2c(nc3ccccc13)/C(=C\c1ccco1)CC2 | inactive
CC(C)CC(NC(=O)OCc1ccccc1)C(=O)NC(Cc1ccccc1)C(=O)CCl (configuration not stated) | 9.47 µM (active)
CC(=O)c1c(C)[nH]c(C(=O)CN2C(=O)NC(C)(CCC(C)C)C2=O)c1C (configuration not stated) | inactive
CCCn1nc(NC(=O)COC)c2cc3cccc(C)c3nc21 | inactive
COC(=O)/C(=C1/Oc2cc(C)oc(=O)c2S1)C(F)(F)F | 20 µM (active)
CCn1c(=N)c(C(=O)NCc2ccccc2)cc2c(=O)n3cccc(C)c3nc21 | inactive
N=c1c2c(-c3ccccc3)c(-c3ccccc3)n(Cc3ccccc3)c2ncn1CCCn1ccnc1 | 35.5 µM (active)
COc1ccccc1NC(=O)c1ccc(-n2ccnc2)c([N+](=O)[O-])c1 | inactive
Cc1cc(C(=O)NNC(=O)c2ccc(C(F)(F)F)cc2)no1 | inactive
CCN(CC(=O)NCc1cccs1)S(=O)(=O)c1ccc([N+](=O)[O-])cc1 | inactive

Source: ChEMBL document CHEMBL1201862, “PubChem BioAssay data set” (2004)
